Screening data as filed in PubChem BioAssay.
D3 antag: antagonists of human D3 dopamine receptor | max response, negative = inhibition, % | D3R cells, DiscoveRx beta-arrestin luminescence, antagonist mode; hits give low values | 360,000 tested, 2.5% active | AID 652054; in the data active means max response below about -50%; inconclusive means no clear call, values can overlap the other calls; further: on the % scale 0 is the no-effect control and ±100 the full control effect
Target sequence (P35462 whole entry, looked up): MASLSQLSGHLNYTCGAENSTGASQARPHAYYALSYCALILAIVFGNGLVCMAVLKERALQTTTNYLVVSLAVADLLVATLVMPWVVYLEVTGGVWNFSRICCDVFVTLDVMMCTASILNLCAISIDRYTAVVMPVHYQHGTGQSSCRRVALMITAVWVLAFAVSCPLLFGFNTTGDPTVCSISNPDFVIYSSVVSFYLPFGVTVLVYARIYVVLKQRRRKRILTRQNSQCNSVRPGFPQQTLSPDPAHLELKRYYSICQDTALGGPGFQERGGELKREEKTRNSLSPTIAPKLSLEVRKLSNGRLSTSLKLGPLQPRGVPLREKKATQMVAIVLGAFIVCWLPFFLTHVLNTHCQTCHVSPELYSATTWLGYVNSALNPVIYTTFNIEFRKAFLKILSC
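Cells expressing the human receptor were seeded at 1500 cells/well, incubated overnight at 37 degrees C in 5% CO2, then exposed to library compounds with dopamine controls for 90 minutes at 37 degrees C before luminescent detection.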
TDP1 cell CPT: DT40-hTDP1 cell growth loss with CPT; chicken DT40 Tdp1-/-;hTDP1 cells + 20 nM CPT, ATP luminescence, 48 h; Potency, µM (doses to about 46.2 µM), inactives show at the top dose activity change, negative = growth inhibition, hits mostly inhibitors; 420,000 tested, 12% active; AID 686979; further: potency means the concentration at half of the fitted maximal effect; on the % scale 0 is the no-effect control and ±100 the full control effect; nearly all actives have a fitted effect of over 55% in size
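Chicken DT40 Tdp1-/- cells complemented with human TDP1, 400 cells/well, exposed to compounds plus 20 nM camptothecin for at least 48 h at 37 C; viability read as ATP content by CellTiter-Glo luminescence.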
ClpP mod: qHTS Assay for Activators of ClpP; ATP-dependent Clp protease proteolytic subunit (Bacillus subtilis (strain 168)), P80244; purified B. subtilis ClpP, FRET peptide cleavage, 20 min; Potency, µM (highest dose often 57.5 µM), for the others: at the highest dose activity change, negative = active; 340,000 tested, 1.9% active; active means well fitted falling curve with a large enough effect; inconclusive means small, poorly fitted or top-dose-only effect; inactive means no such curve, though single readings can be large or run the other way; further: potency means the concentration at half of the fitted maximal effect; the source files actives as falling curves though it sought activators and does not explain the sign; nearly all actives have a fitted effect of over 65% in size
Target sequence (P80244 whole entry, looked up): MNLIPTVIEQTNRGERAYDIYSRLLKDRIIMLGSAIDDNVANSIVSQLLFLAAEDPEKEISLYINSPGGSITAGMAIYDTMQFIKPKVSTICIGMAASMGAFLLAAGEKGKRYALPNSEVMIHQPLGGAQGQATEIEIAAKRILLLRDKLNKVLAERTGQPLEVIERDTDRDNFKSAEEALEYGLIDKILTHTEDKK
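ClpP 10 microg/mL final, pH 8 Tris/KCl buffer with BSA, glycerol, Tween-20; compound pinned in; FRET-FV substrate; RT 20 min; Ex320/Em430; ΔFRET vs ADEP 5.8 microM, DMSO, no enzyme.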
DT40 TDP1 no CPT: qHTS for Inhibitors of human tyrosyl-DNA phosphodiesterase 1 (TDP1): qHTS in cells in absence of CPT | DT40 Tdp1-/- hTDP1 cells, no CPT, ATP luminescence, 48 h | Potency, µM (titrated, usually from 46.2 µM), without a hit: top-dose activity change, negative = growth inhibition, most hits filed as inhibitors | 420,000 tested, 15% active | AID 686978, 2013; further: potency means the concentration at half of the fitted maximal effect; on the % scale 0 is the no-effect control and ±100 the full control effect; nearly all actives have a fitted effect of over 55% in size
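Growth kinetics read by CellTiter-Glo luminescence after ≥48 hr at 37 °C. Cells: DT40 Tdp1-/- stably carrying human TDP1, 400 per well, compound exposure in the absence of CPT (DMSO vehicle).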
IL1B secr inh: inhibitors of inflammasome signaling (IL-1 beta secretion); THP-1 LPS/ATP IL-1B secretion, AlphaLISA, 16 h; hits give low values; AID 743279; 360,000 tested, 4.7% active; activity change, % at 57.5 µM; in the data active means activity change below about -50%; inconclusive means mostly about -30% to -49%; further: on the % scale 0 is the no-effect control and ±100 the full control effect
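Secreted IL-1B measured by AlphaLISA bead assay after 16 h compound exposure of THP-1 cells; compounds (final up to 57.5 uM) added 1 h before LPS (250 ng/mL) and ATP (1.25 mM) stimulation; lower signal means less secretion.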
D3 ag: activates the human D3 dopamine receptor. 410,000 tested, 0.58% active. max activation, %. D3R DiscoveRx beta-arrestin cells, luminescence, 90 min; in the data active means max activation above about 30%; further: 0% is about no effect
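Agonist-mode cell screen: cells plated at 1500/well and incubated overnight at 37 °C, then exposed to library compounds for 90 min at 37 °C. Detection reagent was added for 30–60 min at room temperature, and luminescence was read.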
* marks the source's active call; other numbers are inactive results; ? = inconclusive; nt = no result shown; [ ] = remark or other dose. Only some compounds are listed: those with a hit (about 21% of all), similar ones and a draw of the others. Unless noted, the call rests on the fitted dose curve; in most records, active means well fitted inhibition curve with a large enough effect; inconclusive means small, poorly fitted or top-dose-only effect; inactive means flat fitted curve, though single readings scatter.

SMILES | D3 antag | TDP1 cell CPT | ClpP mod | DT40 TDP1 no CPT | IL1B secr inh | D3 ag
COCCNC(=O)C(c1ccc(C)cc1)N(Cc1cccs1)C(=O)CCC(=O)Nc1ccccn1 (centres undefined) | 14.1 | 0.0% | 0.6% | -19.6% | 5.8 | 23.9
CN(C(=O)COC(=O)COc1ccc(Cl)cc1Cl)c1c(N)n(Cc2ccccc2)c(=O)[nH]c1=O | -22.3 | -8.3% | -4.2% | -2.2% | 10.5 | -11.5
COc1ccc(CCNC(=O)CCc2cc(OC)c(OC)c(OC)c2)cc1 | 17.1 | -21.4% | 0.1% | -28.3% | -1.5 | 0.2
CCN(Cc1ccccc1)S(=O)(=O)c1ccc(C(=O)N(CCCN(C)C)c2nc3c(F)cccc3s2)cc1 | -6.6 | ? | -1.0% | ? | -76.8* | -2.3
COc1ccc(NS(=O)(=O)c2ccc(S(=O)(=O)N3CCCC3)cc2)cc1Cl | -26.8 | -27.6% | -5.1% | ? | -2.6 | 4.0
Cc1c(C(=O)OC(C)C)sc(N)c1C(=O)OC(C)C | -20.9 | -24.3% | -3.5% | ? | -61.4* | -5.5
CCC(C)(C)n1nnnc1CN1CCN(C(c2ccccc2)c2ccccc2)CC1 | -9.5 | ? | -3.2% | 20.6µM* | 11.0 | 4.0
CN(C)c1ccc2ccc3cccc4ccc1c2c34 | nt | -24.4% | 4.7% | -19.4% | nt | nt
CC1=CC(C)(C)Nc2ccc(OC(=O)c3cccnc3)cc21 | -17.3 | 2.91µM* | 9.4% | 4.61µM* | -98.4* | -2.8
O=C(Nc1ccc2c(c1)OCCO2)c1cc2ccccc2o1 | 11.6 | -29.1% | nt | ? | -67.7* | -2.7
CCc1ccc(Nc2n[n+](C)c(-c3ccncc3)s2)cc1 | -21.4 | 16.4µM* | -2.0% | 25.9µM* | 36.7 | 0.9
C[C@@H]1CN([C@@H](C)CO)C(=O)c2cc(NC(=O)c3ccccc3)ccc2O[C@@H](C)CCCCO[C@@H]1CN(C)Cc1ccc(C(F)(F)F)cc1 | -27.9 | 9.2µM* | -15.5% | 7.31µM* | ? | -7.1
C[C@H](CO)N1C[C@H](C)[C@H](CN(C)Cc2ccccc2)Oc2ccc(NC(=O)Nc3ccc(F)cc3)cc2C1=O | 25.6 | ? | -11.8% | ? | -16.1 | 10.7
COCCN(Cc1cc2cc(C)ccc2n2nnnc12)C(=S)Nc1ccc(C)cc1 | -12.8 | 18.4µM* | -0.6% | 23.1µM* | -7.5 | -4.0
COc1ccc(C2OC(=O)CC2C(=O)N2CCN(c3cc(Cl)ccc3C)CC2)cc1OC (centres undefined) | 10.5 | 20.6µM* | -1.6% | ? | -3.2 | 3.6
Nc1ncccc1OCc1ccc(Cl)c(Cl)c1 | -3.9 | ? | nt | 25.9µM* | ? | -25.2
CCc1nnc(NC(=O)c2ccc(S(=O)(=O)N3CCCc4ccccc43)cc2)o1 | 16.1 | ? | 0.4% | 11.2µM* | 56.5 | 0.5
CC(C)OC(=O)CN1CCN(C2c3ccccc3-c3ccccc32)CC1 | -18.0 | ? | 0.7% | 29.1µM* | 4.5 | -2.1
CCn1c(CNC(=O)Cc2ccc(OC)cc2)nnc1SCCOc1ccccc1 | 51.8 | ? | -0.9% | 16.4µM* | ? | 10.5
CCCCN(C)CCCNC(=O)C1CCN(c2nc3ccc(CC)cc3s2)CC1 | nt | 6.51µM* | -2.3% | 5.8µM* | nt | -10.7
COc1cccc2c1cc1c(=O)n(CC(=O)NCc3ccc(N(C)C)cc3)nc(C)n12 | nt | 0.8% | -21.2% | -10.4% | nt | -6.0
CCOc1ccccc1Nc1nnc(SCC(=O)Nc2nc(-c3ccc(OC)cc3)cs2)s1 | 3.1 | -23.8% | -3.0% | -16.5% | 7.4 | -2.5
Cc1ccc(NC(=O)c2nc[nH]c2C(=O)NCCN(CCNC(=O)c2[nH]cnc2C(=O)Nc2ccc(C)cc2)CCNC(=O)c2[nH]cnc2C(=O)Nc2ccc(C)cc2)cc1 | 4.9 | ? | ? | 16.4µM* | ? | 4.7
CC1(C)Cc2c(sc3nnn(CC(=O)Nc4ccccc4)c(=O)c23)CO1 | 3.3 | 1.3% | -0.3% | ? | 15.1 | 0.0
CN(C)c1ccc(C2CCc3ccccc3N2C(=O)c2ccccc2)cc1 (centres undefined) | nt | 11.2µM* | -4.5% | 7.94µM* | nt | nt
SMILES | D3 antag | TDP1 cell CPT | ClpP mod | DT40 TDP1 no CPT | IL1B secr inh | D3 ag
CCc1nc2c(OCC(=O)C(C)(C)C)cccn2c1N(C=O)CC(=O)N(C)C | -98.3* | -18.9% | -10.2% | 8.0% | 5.8 | -23.6
CCn1cc(C(=O)N2CCN(c3cc(Cl)ccc3C)CC2)c2cc(OC)c(OC)cc2c1=O | nt | 11.6µM* | -2.0% | ? | nt | -5.5
O=C(C1CCCCC1)N1CCOc2ccc(CN3CCN(Cc4ccccn4)CC3)cc2C1 | nt | 0.1%[9.04 µM] | nt | -8.6% | nt | nt
CCOc1ccc(N(C(C)C(=O)NCCSc2ccc(Cl)cc2)S(C)(=O)=O)cc1 (centres undefined) | nt | 16.4µM* | -1.3% | 25.9µM* | nt | -2.6
CCN(CC)Cc1c(C)[nH]c2ccc(NC(C)=O)cc2c1=O | 26.3 | 0.8% | 4.0% | 1.0% | 2.8 | 1.3
COc1ccccc1NC(=O)C1=C(C)Nc2nc(SCc3ccccc3F)nn2C1c1ccncc1 (centres undefined) | nt | -6.3% | -0.8% | -23.9% | nt | -10.6
COc1cc(OC)cc(C(=O)N/N=C\c2ccoc2)c1 | ? | -9.3% | -1.7% | 9.1% | 6.2 | -23.4
CS(=O)(=O)c1cccc(-c2nnc(NC(=O)c3ccc(S(=O)(=O)N4CCCC4)cc3)o2)c1 | 0.7 | -1.4% | 1.2% | 3.0% | -3.3 | 0.8
N/C(CSc1ccc(Cl)cc1)=N\S(=O)(=O)c1ccc(Cl)cc1 | 8.9 | -5.0% | nt | -18.5% | -14.5 | 4.6
O=C(NC1CCCCC1)N(c1ccccc1)c1nnc(-c2cccc([N+](=O)[O-])c2)s1 | -10.5 | 25.9µM* | 0.5% | 11.6µM* | -6.3 | -13.6
O=C(CSc1cccc2cccnc12)Nc1ccccc1F | 4.7 | ? | nt | ? | -1.2 | -9.4
